Laboratory results published in article PMC13541613, “GHT-SELEX demonstrates unexpectedly high intrinsic sequence specificity and complex DNA binding of many human transcription factors”.

Columns and labels:
Assay in all cases: HT-SELEX; 20 mM HEPES pH 7, 140 mM KCl, 5 mM NaCl, 1 mM K2HPO4, 2 mM MgSO4, 100 uM EGTA, ZnSO4, 0.1% Tween20; room temperature, 1 h; high values mean tight binding
Conditions in all cases: protein: ivt; tags: eGFP (N-terminal); dsDNA, one strand shown
ZNF721 full-length = ZNF721 full-length (Homo sapiens, UniProt Q8TF20-2 1-923)
Sequence of ZNF721 full-length (Q8TF20 other isoform, or with tags, fused parts or gaps): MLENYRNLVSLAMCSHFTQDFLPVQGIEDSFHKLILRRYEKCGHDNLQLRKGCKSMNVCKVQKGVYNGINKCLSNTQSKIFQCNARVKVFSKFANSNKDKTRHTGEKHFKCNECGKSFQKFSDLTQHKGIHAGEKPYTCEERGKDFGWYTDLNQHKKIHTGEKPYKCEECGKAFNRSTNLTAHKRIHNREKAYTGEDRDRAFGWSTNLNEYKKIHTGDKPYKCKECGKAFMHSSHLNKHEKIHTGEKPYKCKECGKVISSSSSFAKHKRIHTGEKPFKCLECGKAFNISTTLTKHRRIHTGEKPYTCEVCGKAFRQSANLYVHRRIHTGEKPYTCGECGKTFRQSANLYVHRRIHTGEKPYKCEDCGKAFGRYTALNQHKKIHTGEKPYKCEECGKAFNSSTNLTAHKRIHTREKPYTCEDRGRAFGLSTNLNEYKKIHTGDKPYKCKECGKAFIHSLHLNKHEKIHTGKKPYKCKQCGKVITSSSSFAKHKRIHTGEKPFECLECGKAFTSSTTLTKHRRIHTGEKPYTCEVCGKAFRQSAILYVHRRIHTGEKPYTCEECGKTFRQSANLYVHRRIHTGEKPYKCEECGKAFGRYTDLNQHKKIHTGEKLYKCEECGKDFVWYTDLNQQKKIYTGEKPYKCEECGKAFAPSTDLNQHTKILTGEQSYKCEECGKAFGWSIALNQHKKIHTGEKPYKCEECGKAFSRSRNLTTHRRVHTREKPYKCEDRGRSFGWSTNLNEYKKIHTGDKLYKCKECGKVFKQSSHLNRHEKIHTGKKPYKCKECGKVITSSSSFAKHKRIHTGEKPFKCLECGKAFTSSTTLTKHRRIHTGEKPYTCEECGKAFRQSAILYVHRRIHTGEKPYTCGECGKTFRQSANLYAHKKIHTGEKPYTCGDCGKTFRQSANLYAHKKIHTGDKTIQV
Outline: (§1)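 The binding signal is a relative k-mer count in selected reads, and higher values mean tighter binding. To obtain these reads, bead-bound tagged transcription factor (full-length or DNA-binding-domain fragment, produced in HEK293 lysate or cell-free extract) was mixed with a randomized 40-base DNA library for 1 h at room temperature in low-stringency HEPES/KCl buffer with Tween20. Bound DNA was recovered by washing and heat elution, PCR-amplified through successive cycles and sequenced on Illumina (~3 million 60 bp reads per sample).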

ZNF721 DBD1 = ZNF721 DBD1 (Homo sapiens, UniProt Q8TF20-2 29-461)
Sequence of ZNF721 DBD1 (Q8TF20 17-449): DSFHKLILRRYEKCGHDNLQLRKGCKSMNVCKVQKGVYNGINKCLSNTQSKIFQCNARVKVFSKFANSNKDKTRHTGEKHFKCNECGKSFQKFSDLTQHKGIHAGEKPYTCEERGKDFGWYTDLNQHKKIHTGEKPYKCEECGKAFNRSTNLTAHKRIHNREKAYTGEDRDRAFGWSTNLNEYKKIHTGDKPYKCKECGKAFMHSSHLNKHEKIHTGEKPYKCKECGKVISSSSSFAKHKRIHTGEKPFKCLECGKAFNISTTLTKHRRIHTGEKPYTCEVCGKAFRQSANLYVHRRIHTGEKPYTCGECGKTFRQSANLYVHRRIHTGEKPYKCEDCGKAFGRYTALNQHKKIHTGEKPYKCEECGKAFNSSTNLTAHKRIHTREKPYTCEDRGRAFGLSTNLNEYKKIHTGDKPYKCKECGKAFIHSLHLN
Outline: as §1

ZNF721 DBD2 = ZNF721 DBD2 (Homo sapiens, UniProt Q8TF20-2 395-923)
Sequence of ZNF721 DBD2 (Q8TF20 383-911): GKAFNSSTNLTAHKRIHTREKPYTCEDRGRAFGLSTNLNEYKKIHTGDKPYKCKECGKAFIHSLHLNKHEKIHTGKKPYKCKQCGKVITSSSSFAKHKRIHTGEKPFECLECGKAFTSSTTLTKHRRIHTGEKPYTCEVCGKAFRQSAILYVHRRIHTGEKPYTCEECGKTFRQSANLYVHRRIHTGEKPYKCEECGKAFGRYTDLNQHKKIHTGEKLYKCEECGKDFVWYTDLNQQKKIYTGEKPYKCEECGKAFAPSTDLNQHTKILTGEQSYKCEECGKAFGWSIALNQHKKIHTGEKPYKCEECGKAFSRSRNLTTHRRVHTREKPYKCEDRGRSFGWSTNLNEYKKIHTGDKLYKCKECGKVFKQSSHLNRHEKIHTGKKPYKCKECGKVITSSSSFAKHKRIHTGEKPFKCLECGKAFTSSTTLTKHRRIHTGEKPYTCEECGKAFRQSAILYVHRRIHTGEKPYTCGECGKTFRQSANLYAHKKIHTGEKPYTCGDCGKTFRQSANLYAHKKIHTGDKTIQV
Outline: as §1

Sequence | binding signal (ZNF721 full-length) [relative 10-mer count] | binding signal (ZNF721 DBD1) [relative 10-mer count] | binding signal (ZNF721 DBD2) [relative 10-mer count]
CCCCCCCCAA | 0.109 | 0.00316 | 0.00288
CCGCCCGCCC | 0.136 | 0.00495 | 0.00192
CCCACACACC | 0.114 | 0.00449 | 0.00455
CCCCCCCACG | 0.116 | 0.00399 | 0.00443
CCCTCCACCA | 0.109 | 0.00436 | 0.00659
CCTACCACCC | 0.111 | 0.00619 | 0.0101
CCACCCTCAC | 0.103 | 0.00427 | 0.00791
CCTCCACCCC | 0.263 | 0.0117 | 0.00455
GCAAAAAAAA | 0.118 | 0.0105 | 0.056
AAAGCATACC | 0.143 | 0.0247 | 0.0344
CCCCCTCACC | 0.149 | 0.00624 | 0.00372
CCCCAACCCC | 0.283 | 0.0104 | 0.00288
CCACCCCAGC | 0.102 | 0.00372 | 0.00252
AGGGTATCCA | 0.133 | 0.00858 | 0.224
ATCCCCACCC | 0.114 | 0.00459 | 0.00515
AGAAAAAAGC | 0.36 | 0.107 | 0.0556
AAAAAGAGCA | 0.108 | 0.0078 | 0.0193
CCACCCCCCG | 0.179 | 0.00628 | 0.0024
GCCCCACCAC | 0.137 | 0.00555 | 0.00743
CACCCCCCCC | 0.217 | 0.00789 | 0.00384
CAACCCCCAC | 0.108 | 0.00417 | 0.00216
CCCCTACCCC | 0.199 | 0.00954 | 0.00384
CACCCACCCA | 0.192 | 0.00835 | 0.00503
CCCACCCGCA | 0.109 | 0.00316 | 0.00563

Sequence | binding signal (ZNF721 full-length) [relative 10-mer count] | binding signal (ZNF721 DBD1) [relative 10-mer count] | binding signal (ZNF721 DBD2) [relative 10-mer count]
AGCATACCCC | 0.144 | 0.0115 | 0.146
CCCACCATCC | 0.152 | 0.00647 | 0.00527
CACACCACCC | 0.142 | 0.00573 | 0.00527
CCACGTCCCC | 0.11 | 0.00376 | 0.00252
AAAACAGTAT | 0.105 | 0.00124 | 0.155
CCGCCCCCCC | 0.197 | 0.00775 | 0.00192
CCCCCCACCA | 0.231 | 0.00904 | 0.00863
AGCATACCCT | 0.346 | 0.0443 | 0.416
AAAAAAGAAG | 0.101 | 0.0198 | 0.0207
CCCACCCCGA | 0.132 | 0.00404 | 0.00192
CACGCCCACC | 0.123 | 0.00518 | 0.00947
CCACCGTCCC | 0.112 | 0.00491 | 0.00467
CCCACCCACC | 0.425 | 0.0187 | 0.00899
CCGCCCACCA | 0.143 | 0.00477 | 0.00156
GCCCCGCCCC | 0.124 | 0.00436 | 0.00156
GTATGAAGCA | 0.171 | 0.261 | 0.00132
AAAAGCTGCC | 0.103 | 0.0372 | 0.00108
AAAAAAAGCA | 0.612 | 0.037 | 0.246
AGCGTACCCA | 0.188 | 0.0311 | 0.162
CGCCACCCCA | 0.135 | 0.00358 | 0.00192
CTACCCCCCC | 0.105 | 0.00427 | 0.00312
AAAAAAAAGA | 0.116 | 0.00757 | 0.0612
AGCGTATCCA | 0.221 | 0.0368 | 0.31
CCCAACCACC | 0.17 | 0.00752 | 0.00539

Sequence | binding signal (ZNF721 full-length) [relative 10-mer count] | binding signal (ZNF721 DBD1) [relative 10-mer count] | binding signal (ZNF721 DBD2) [relative 10-mer count]
CAGCCCCACC | 0.116 | 0.00349 | 0.0291
CACCCCACCG | 0.124 | 0.00459 | 0.00372
CAGCGTATCC | 0.324 | 0.00174 | 0.648
CCTCCCTCCC | 0.179 | 0.00931 | 0.00479
CCCCCGTCCC | 0.173 | 0.00642 | 0.00252
CAGCATCCCC | 0.143 | 0.00165 | 0.154
CCCCCACCAC | 0.312 | 0.0133 | 0.00707
CACCCCCCAC | 0.248 | 0.0103 | 0.00527
ACCCACCCGC | 0.102 | 0.00316 | 0.00276
CTCCCCCCGC | 0.114 | 0.00468 | 0.00144
CACCCCTCCC | 0.181 | 0.00826 | 0.00336
CCCGCCCACC | 0.259 | 0.0105 | 0.0024
CTCCCCACCA | 0.115 | 0.00596 | 0.00587
AAAAAAAGAA | 0.104 | 0.00867 | 0.0321
CCCCTCCGCC | 0.167 | 0.00766 | 0.003
CCCCGACCAC | 0.111 | 0.00422 | 0.00395
CGAAAAAACA | 0.153 | 0.0022 | 0.161
CCCCCGACCC | 0.181 | 0.00587 | 0.0018
CCGCCCCCGC | 0.127 | 0.00491 | 0.0018
CCCCGCCCCG | 0.144 | 0.00486 | 0.00348
CCACCTCCCA | 0.127 | 0.0061 | 0.00384
CCACCCACCC | 0.415 | 0.0173 | 0.00587
CCCCACCCCC | 0.447 | 0.0179 | 0.00419
ACGAAAAAAA | 0.107 | 0.0146 | 0.0612

Sequence | binding signal (ZNF721 full-length) [relative 10-mer count] | binding signal (ZNF721 DBD1) [relative 10-mer count] | binding signal (ZNF721 DBD2) [relative 10-mer count]
GGAGGGGGGA | 0.131 | 0.00601 | 0.00336
CCACCCCCGC | 0.203 | 0.0072 | 0.00264
ACCAAAAAAA | 0.128 | 0.00904 | 0.0723
GCCACCCCCA | 0.107 | 0.00326 | 0.00216
AGAAAGAAGC | 0.136 | 0.0675 | 0.00216
CACCCCCTCC | 0.159 | 0.00899 | 0.00719
AGCGTTTCCA | 0.214 | 0.00252 | 0.459
CCCTCCCGCC | 0.161 | 0.00716 | 0.00503
GCCCCCCCCC | 0.112 | 0.00367 | 0.00276
CCCCGCACCC | 0.179 | 0.00812 | 0.00252
CACCACCCCG | 0.135 | 0.00518 | 0.00312
ACCCTCCACC | 0.127 | 0.00482 | 0.00707
AGGGTGGGTG | 0.158 | 0.0094 | 0.00515
CCCCACCTCC | 0.24 | 0.0128 | 0.00575
ACCCACCCCT | 0.134 | 0.00541 | 0.00324
ACACTTCATA | 0.548 | 0.649 | 0.00144
GCCCACCACC | 0.17 | 0.00688 | 0.00336
CCCCACCACG | 0.11 | 0.0039 | 0.00623
CGTCCCCACC | 0.115 | 0.00541 | 0.00467
CCCCCCACAC | 0.17 | 0.00656 | 0.00671
CCCCAGCCCC | 0.202 | 0.0083 | 0.0018
